Measured values from PubChem BioAssay AID1159580 (chemical genetic matrix, 2015).
“And” between values parts separate entries of the source, which are not always exact repeats. Equal values may be shown once. Among all 5,500 compounds or so, about 2,000 (36%) were called active. Not shown: some 18% with an inconclusive outcome. Cut-off read from the data, not from the text of the source: active = normalized growth mostly below about 0.91 (no sharp cut-off); inconclusive = no clear call, values can overlap the other calls; inactive = mostly above about 0.92. The list shows a part of the results.

Test: chemical genetic growth profiling, strain panel (AID 1159580);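 note: tested at 20 µM; growth read once vehicle control cultures reached saturation at 30 °C; 1 = growth at the plate median or of vehicle wells; lower values mean less growth of the strain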
Settings: S. cerevisiae deletion strains, growth OD

Measured: normalized growth

Cn1cnc2c1c(=O)[nH]c(=O)n2C
inactive: locus YAL013W, strain DEP1, hits give low values 1.01 | locus YAL021C, strain ccr4, hits give low values 0.952 | locus YAL026C, strain drs2, hits give low values 0.989 | locus YAL030W, strain snc1, hits give low values 0.985 | locus YAL040C, strain CLN3, hits give low values 0.992 | locus YBL061C, strain skt5, hits give low values 0.985 | locus YBR009C, strain hhf1, hits give low values 0.997 | locus YBR021W, strain FUR4, hits give low values 0.991 | locus YBR023C, strain chs3, hits give low values 1 | locus YBR171W, strain sec66, hits give low values 0.99 | locus YBR229C, strain ROT2, hits give low values 1.01 | locus YBR231C, strain swc5, hits give low values 0.985 | locus YBR279W, strain paf1, hits give low values 0.997 | locus YCL011C, strain gbp2, hits give low values 0.978 | locus YCL016C, strain dcc1, hits give low values 0.993 | locus YCL029C, strain bik1, hits give low values 1.03 | locus YCL061C, strain MRC1 (second series), hits give low values 1.01 | locus YCL061C, strain MRC1, hits give low values 0.984 | locus YCL069W, strain vba3, hits give low values 0.983 | locus YCR088W, strain abp1, hits give low values 0.991 | locus YDL005C, strain med2, hits give low values 0.989 | locus YDL035C, strain GPR1, hits give low values 1.01 | locus YDL040C, strain nat1, hits give low values 0.992 | locus YDL074C, strain BRE1, hits give low values 1.02 | locus YDL101C, strain DUN1, hits give low values 1.02 | locus YDL134C, strain PPH21, hits give low values 1.01 | locus YDL185W, strain tfp1, hits give low values 1.01 | locus YDL192W, strain arf1, hits give low values 1.01 | locus YDR001C, strain nth1, hits give low values 0.984 | locus YDR069C, strain doa4, hits give low values 0.959 | locus YDR101C, strain arx1, hits give low values 1.01 | locus YDR137W, strain rgp1, hits give low values 1.03 | locus YDR150W, strain NUM1, hits give low values 1.01 | locus YDR159W, strain sac3, hits give low values 0.973 | locus YDR162C, strain NBP2, hits give low values 1.01 | locus YDR195W, strain ref2 0.944 | locus YDR297W, strain sur2, hits give low values 0.991 | locus YDR318W, strain mcm21, hits give low values 1.03 | locus YDR334W, strain swr1, hits give low values 0.98 | locus YDR335W, strain msn5, hits give low values 0.976 | locus YDR363W, strain ESC2, hits give low values 0.998 | locus YDR388W, hits give low values 1.01 | locus YDR392W, strain spt3, hits give low values 0.993 | locus YDR502C, strain sam2, hits give low values 1 | locus YEL003W, strain gim4, hits give low values 0.988 | locus YEL037C, strain rad23, hits give low values 0.993 | locus YEL061C, strain CIN8 (second series), hits give low values 0.974 | locus YEL061C, strain CIN8, hits give low values 1.01 | locus YER002W, strain NOP16, hits give low values 1.04 | locus YER015W, strain faa2, hits give low values 0.981 | locus YER016W, strain bim1, hits give low values 0.991 | locus YER110C, hits give low values 1.01 | locus YER111C, strain swi4, hits give low values 0.985 | locus YER155C, strain BEM2 (second series), hits give low values 1 | locus YER155C, strain BEM2, hits give low values 1.01 | locus YER167W, strain BCK2, hits give low values 1.01 | locus YFR010W, strain ubp6, hits give low values 0.971 | locus YGL078C, strain dbp3, hits give low values 1.01 | locus YGL086W, strain mad1, hits give low values 1 | locus YGL167C, strain pmr1, hits give low values 0.976 | locus YGL173C, strain kem1, hits give low values 0.988 | locus YGL227W, strain vid30, hits give low values 0.994 | locus YGL240W, strain doc1, hits give low values 0.966 | locus YGL248W, strain PDE1, hits give low values 1.01 | locus YGL253W, strain hxk2, hits give low values 0.99 | locus YGR078C, strain PAC10, hits give low values 1.01 | locus YGR135W, strain pre9, hits give low values 1.02 | locus YGR229C, strain SMI1, hits give low values 1.02 and 1.05 | locus YGR252W, strain gcn5, hits give low values 1.01 | locus YHR013C, strain ard1, hits give low values 0.961 | locus YHR027C, strain rpn1, hits give low values 0.972 | locus YHR030C, strain SLT2, hits give low values 1.01 and 0.97 | locus YHR079C, strain IRE1 (second series), hits give low values 1.02 | locus YHR079C, strain IRE1, hits give low values 0.996 | locus YHR094C, strain hxt1, hits give low values 1.01 | locus YHR129C, strain ARP1, hits give low values 1.01 | locus YHR142W, strain chs7, hits give low values 0.999 | locus YHR200W, strain rpn10, hits give low values 1 | locus YIL066C, strain RNR3, hits give low values 1.02 | locus YIL073C, strain SPO22, hits give low values 1.05 | locus YIL125W, strain kgd1, hits give low values 1.01 | locus YIR030C, strain dcg1, hits give low values 1.01 | locus YJL092W, strain hpr5, hits give low values 0.989 | locus YJL095W, strain BCK1 (second series), hits give low values 0.996 | locus YJL095W, strain BCK1, hits give low values 1.03 and 0.985 | locus YJL115W, strain asf1, hits give low values 0.976 | locus YJL129C, strain trk1, hits give low values 0.963 | locus YJL134W, strain LCB3, hits give low values 1.01 | locus YJL154C, strain vps35, hits give low values 0.995 | locus YJL164C, strain tpk1, hits give low values 0.978 | locus YJL166W, strain qcr8, hits give low values 0.992 | locus YJL168C, strain set2, hits give low values 1.01 | locus YJL187C, strain SWE1 (second series), hits give low values 1.03 | locus YJL187C, strain SWE1, hits give low values 0.983 | locus YJR043C, strain POL32, hits give low values 1.01 | locus YJR066W, strain TOR1, hits give low values 0.963
